A selection: hits, their analogues and other compounds. The true share with any hit is near 8.1%.
ELG1 repair inh: ELG1-dependent DNA repair inhibition; HEK293T ELG1-luciferase reporter, luminescence, 16 h; DNA damage induced by 5-fluorouridine; AID 504467; Potency, µM (top dose mostly 46.1 µM), for inactives: top-dose activity change, negative = inhibition, most hits filed as inhibitors; 2.3% of 330,000 active; further: on the % scale 0 is the no-effect control and ±100 the full control effect; nearly all actives have a fitted effect of over 55% in size
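HEK293T cells expressing luciferase-tagged ELG1 (2,000/well) received 5-Fluorouridine plus compound or DMSO for 16 hr at 37 °C. Luciferase was read by ONE-Glo luminescence after 30 min at room temperature.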
MCF10A rerep: inducers of DNA re-replication in MCF 10A breast cells | MCF 10A DNA re-replication, Hoechst nuclear intensity, 48 h | Potency, µM (top dose mostly 46.1 µM), without a hit: top-dose activity, positive = re-replication, most hits filed as activators | 2.9% of 350,000 active | AID 624296; further: % of control where 0% means no effect; nearly all actives have a fitted effect of over 50% in size
KB-3-1 tox: kills parental KB-3-1 adenocarcinoma cells; KB-3-1 viability, CellTiter-Glo ATP luminescence, 72 h; Potency, µM (doses to about 46.1 µM), most hits filed as cytotoxic; 1.4% of 400,000 active; AID 1347075; further: on the % scale 0 is the no-effect control and ±100 the full control effect; nearly all actives have a fitted effect of over 60% in size
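KB-3-1 parental drug-naive adenocarcinoma cells in DMEM/10% FBS, incubated 72 h at 37 C with pin-transferred compounds across a concentration series. Viability by CellTiter-Glo luminescence; concentration-response curves fitted after normalization.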
KB-V1 cytotox: KB-V1 MDR subline cytotoxicity; 3.4% of 400,000 active; Potency, µM (titrated, usually from 46.1 µM), actives largely listed as cytotoxic; KB-V1 MDR cells viability, CellTiter-Glo, 72 h; further: on the % scale 0 is the no-effect control and ±100 the full control effect; nearly all actives have a fitted effect of over 60% in size
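Cytotoxicity toward P-gp-expressing KB-V1 cells was determined as loss of CellTiter-Glo luminescence after 72 h at 37 degrees C. Compounds were tested in quantitative HTS format across a concentration range, with curves fitted to normalized data.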
SW480 rerep: DNA re-replication induction in SW480 cells; 1.8% of 340,000 active; Potency, µM (doses to about 46.1 µM), for inactives: at the highest dose re-replication activation, most hits filed as activators; SW480 DNA re-replication, Hoechst DNA content imaging, 48 h; AID 624297; further: % of control where 0% means no effect; nearly all actives have a fitted effect of over 55% in size
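Hoechst fluorescence of nuclei (405 nm excitation, 500-530 nm emission) measured by plate-scanning imager after 48 hr compound exposure at 37 C; re-replication scored as increased number of nuclei with elevated intensity.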
Active calls of the source: *; i = inactive; ? = inconclusive; · = not tested or not shown. The call rests on the fitted dose curve; in most records, active means well fitted curve in the direction sought with a large enough effect; inconclusive means small, poorly fitted or top-dose-only effect, or another doubt; inactive means no such curve, though single readings can be large; an effect the other way counts as inactive or inconclusive. Potency means the concentration at half of the fitted maximal effect.

SMILES | ELG1 repair inh | MCF10A rerep | KB-3-1 tox | KB-V1 cytotox | SW480 rerep
Cc1ccc2oc(C(=O)NC3CCS(=O)(=O)C3)cc(=O)c2c1 (stereo not given) | 9.9% | 1.1% | i | ? | 20.6µM*
O=C1COc2ccc(C(=O)CSc3nc4ccccc4c(=O)n3-c3ccc(Cl)c(Cl)c3)cc2N1 | -8.1% | 13µM* | i | ? | 18.4µM*
Cc1ccc(Sc2c([N+](=O)[O-])ncn2C)cc1 | -2.8% | ? | i | i | 6.4%
O=C(O)c1ccc(/C=C/c2nc3ccccc3c(=O)[nH]2)cc1 | 7.6% | 6.7% | i | i | ?
Cc1cc(O)c2c(c1)CC1C3CCC4CC(=O)CCC4(C)C3CC(=O)C21C (stereo not given) | · | 16.4µM* | ? | ? | ?
CC1(C)CC(N2CCCC2)=CC(=[N+]2CCCC2)C1 | -8.3% | -2.3% | 18.4µM* | i | -0.5%
C=CCn1c(SCc2ccc(Cl)cc2)nc2c1c(=O)[nH]c(=O)n2C | 13.1% | 5.8% | i | 16.4µM* | -1.6%
COc1ccc(N(C)S(=O)(=O)c2cccc(C(=O)Nc3nc4ccccc4[nH]3)c2)cc1 | ? | ? | ? | 16.4µM* | ?
Cc1ccc(S(=O)(=O)/C(=C/Cl)NC(=O)c2ccccc2)cc1 | ? | 4.11µM* | 13µM* | i | 13µM*
Cc1noc(C)c1C(=O)Nc1ccccc1N1CCOCC1 | 12.2% | 9.6% | i | i | -4.3%
Cc1nnc(SCCn2c(N3CCC(Cc4ccccc4)CC3)nc3c2c(=O)[nH]c(=O)n3C)s1 | 9.2µM* | -9.7% | i | ? | 2.6%
CCN(CC)S(=O)(=O)c1ccc(N2CCCC2)c(NC(=O)C2CCCCC2)c1 | -1.7% | -2.4% | i | i | -1.1%
Cc1n[nH]c(=O)n1-c1cccc(C(F)(F)F)c1 | 0.7% | -2.3% | i | i | -6.4%
CCCCN1C(=O)C(CC(=O)NCCc2ccccn2)CC(C(=O)N(CC)CC)=C1C (stereo not given) | · | · | ? | i | ·
O=C(/C=C/c1ccccc1)Nc1ccc(Cl)cn1 | ? | ? | 18.4µM* | ? | 14.6µM*
CC(=O)Nc1ccc(CNc2nc3cc(-c4ccc(F)cc4)sc3c(=O)n2C)cc1 | · | · | i | i | ·
O=C(Oc1ccc(F)cc1C(=O)/C=C/c1cccs1)c1cccc([N+](=O)[O-])c1 | ? | ? | i | i | 13µM*
CC(CNS(=O)(=O)c1ccc(Cl)cc1)n1cncn1 (stereo not given) | -1.7% | 7.3% | i | ? | -8.6%
Cc1ccc(NC(=S)N/N=C/c2ccc([N+](=O)[O-])s2)cc1 | 0.2% | 10.3µM* | ? | ? | 6.51µM*
COc1ccc(Cc2nnc(NC(=O)c3ccc(OC)c(OC)c3)s2)cc1 | -17.7% | 3.66µM* | ? | i | ?
O=C(Nc1cc(S(=O)(=O)N2CCOCC2)ccc1N1CCCC1)c1cc(F)c(F)cc1Cl | 8.4% | -0.7% | i | 16.4µM* | -2.6%
COc1ccc(S(=O)(=O)N2CCCCC2)cc1NC(=O)c1ccc([N+](=O)[O-])o1 | ? | 2.31µM* | 18.4µM* | i | 2.91µM*
Cc1nnc(SCCn2c(N3CCCC(C)C3)nc3c2c(=O)n(C)c(=O)n3C)s1 (stereo not given) | -1.9% | -2.2% | i | i | -14.6%
Cc1noc(C)c1CSc1nc2ccccc2c(=O)n1-c1ccc(Cl)cc1 | ? | ? | ? | 23.1µM* | ?
Cn1c(=O)oc2cc(S(=O)(=O)Nc3ccccc3)ccc21 | 29.5% | -12.6% | i | i | -1.9%
SMILES | ELG1 repair inh | MCF10A rerep | KB-3-1 tox | KB-V1 cytotox | SW480 rerep
c1ccc(-c2cn(-c3ccccc3)c3[n+]2CCS3)cc1 | 4.61µM* | 3.3% | ? | ? | 5.8%
O=c1[nH]c(/C=C/c2ccc(Br)cc2)nc2ccccc12 | ? | ? | i | i | -5.9%
c1coc(CNc2ncnc3c2nc2n3CCCC2)c1 | · | · | ? | i | ·
CCCCN(CC)CCCNC(=O)c1nn(-c2ccc(OC)cc2)c(=O)c2c1c1ccccc1n2C | · | · | i | i | ·
O=C(Cn1c2ccccc2c(=O)c2cc([N+](=O)[O-])ccc21)Nc1ccccc1Cl | 29.9% | ? | i | i | 16.4µM*
COc1cccc(N=c2oc3ccc(OC)cc3cc2-c2nc3ccccc3[nH]2)c1 | · | ? | i | i | ?
COc1c(Cl)cc(Cl)cc1C(=O)Nc1ccc(CN2CCCCC2)cc1 | 13.3% | 11.6µM* | i | i | -0.7%
CCN1CCN(S(=O)(=O)c2ccc(S(=O)(=O)N(CC)Cc3ccccc3)cc2)CC1 | 1.4% | 1.84µM* | i | ? | 11.6µM*
c1ccc2nc3c(nc2c1)c1ccccc1n3CCN1CCOCC1 | ? | 18.4µM* | i | ? | ?
CSCCC1NC2(C(=O)Nc3c(C)cc(Cl)cc32)[C@@H]2C(=O)N(C3CCCC3)C(=O)[C@H]12 (stereo not given in full) | ? | 26.8% | ? | 4.61µM* | ?
CCCCNc1cc(=O)oc2ccccc12 | -12.1% | 0.2% | i | i | 2.0%
O=C1CC(c2ccco2)Cc2[nH]c(=O)c(C(=O)Nc3ccccc3)cc21 (stereo not given) | · | · | i | i | ·
Cc1sc2ncn3ncnc3c2c1C | 9.2µM* | 6.3% | i | i | -11.0%
COC(=O)C[C@H]1C=C[C@H](NC(=O)Nc2ccccc2F)[C@@H](CO)O1 | · | · | i | i | ·
COC(=O)Cn1c(CN2CCc3ccccc3C2)nc2c1c(=O)n(C)c(=O)n2C | -13.8% | 0.1% | i | i | -9.3%
CN(Cc1nccs1)C(=O)c1ccc2nc(Cc3ccccc3F)oc2c1 | ? | 0.1% | i | i | 2.0%
COc1ccc([N+](=O)[O-])cc1NC(=O)Cc1ccc(C)cc1 | -21.6% | 6.1% | i | i | -1.9%
COc1ccc2c(c1)c1c(c(=O)n(Cc3ccccc3)c(=O)n1CC(=O)Nc1ccc(C)cc1C)n2C | · | · | i | i | ·
O=c1c2oc3ccccc3c2n(Cc2cccc(Cl)c2)c(=O)n1Cc1ccco1 | · | · | ? | i | ·
CCOc1ccc(NC(=S)NNC(=S)Nc2cccc(C(F)(F)F)c2)cc1 | ? | ? | i | i | 24.8%
O=C(Nc1ccccc1Cl)C1CCCN(S(=O)(=O)c2ccc(F)cc2)C1 (stereo not given) | -22.9% | 7.5% | i | i | 1.1%
Cc1ccc(S(=O)(=O)N(CC(=O)Nc2ccc3c(c2)OCO3)c2ccc(C)c(Cl)c2)cc1 | · | · | i | i | ·
CC(C)OC(=O)c1c(N)n(CCCN2CCOCC2)c2nc3ccccc3nc12 | -20.6% | 0.5% | i | i | ?
O=c1c2ccccc2sn1-c1ccccc1 | ? | 9.2µM* | ? | i | 11.6µM*
COc1ccc2c(=O)n3nc(Nc4cccc(N5CCN(C)CC5)c4)sc3nc2c1 | · | · | i | i | ·
Cc1ccc2[nH]c(CSc3nnc(COc4ccccc4C)n3C)cc(=O)c2c1 | · | · | ? | i | ·
CN(C(=O)COC(=O)c1ccc(C(C)(C)C)cc1)C1CCS(=O)(=O)C1 (stereo not given) | 1.7% | -2.1% | i | i | -5.0%
Cc1c(/C=N/NC(=O)c2ccc(O)cc2)c2ccccn2c1C(=O)c1ccc(F)cc1 | ? | 29.0% | ? | 18.4µM* | -10.3%

High-throughput results as filed in PubChem.
